We go through 89 compounds from PubChem BioAssay AID588397 (National Center for Advancing Translational Sciences (NCATS), 2011).

Values joined by “and” are separate entries in the source; they are usually repeats but may differ in a detail not shown here. Identical values can stand only once. The whole screen tested about 1,300 compounds, of which about 1,000 (77%) were called active. Not shown: some 7% with an inconclusive outcome. The call rests on the fitted dose curve; in most records, active means well fitted inhibition curve with a large enough effect; inconclusive means small, poorly fitted or top-dose-only effect; inactive means no such curve, though single readings can be large or run the other way. So high a share suggests a set chosen from earlier hits. The list shows a part of the results.
Potency means the concentration at half of the fitted maximal effect.

This assay can be described thus: qHTS of small molecules that selectively kill Giardia lamblia: Hit Validation.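 Further: viability measured as ATP content by luminescence so killing lowers signal; trophozoites exposed to compounds for 48 h anaerobically at 37 °C; nearly all actives have a fitted effect of over 65% in size.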 The conditions noted are these: Giardia lamblia trophozoite viability, dose-response; series mostly up to 38.3 µM. The procedure, abridged:
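Luminescence from cellular ATP indicates surviving trophozoites (100 cells/well) following 48 hrs anaerobic compound treatment at 37 deg C; signal develops 15-30 min at room temperature.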
Background: qHTS replaces the single test concentration by a dilution series.
Turning to `O=[N+]([O-])c1nn(-c2ccc(Cl)cc2)n(O)c1=NCc1ccncc1`, the Potency is 3.65 µM (active).
Regarding `CC(=NN1CC(=O)NC1=O)c1ccc([N+](=O)[O-])o1`, the Potency is 1.45 µM (active).
Consider `C(=NN1CCCCCC1)c1ccc2ccccc2n1`, for which the Potency is 1.03 µM (active).
To `Cc1nc2c(nc1C)C(=O)c1ccccc1C2=O` belongs 3.26 µM (active); to `CCOc1ccc(-c2cc(C(=O)N3CCN(c4ccccn4)CC3)c3ccccc3n2)cc1`, 1.63 µM (active) and 1.45 µM (active) and 3.26 µM (active); to `O=C(Nc1ccc2cn[nH]c2c1)c1ccc(S(=O)(=O)N2CCOCC2)cc1`, “inactive”.
To `CN(C(=O)CSc1nc2ccc([N+](=O)[O-])cc2s1)C1CCS(=O)(=O)C1` (centres undefined) belongs 1.45 µM (active); to `O=C1/C(=C/c2ccncc2)CCC/C1=C\c1ccncc1`, 18.3 µM (active); to `O=C(Nc1cccc2ccccc12)C12CC3CC(C1)CC(n1cnc([N+](=O)[O-])n1)(C3)C2`, 3.65 µM (active).
Turning to `Cc1nn(CCCC(=O)Nc2c(F)cc(F)cc2Br)c(C)c1[N+](=O)[O-]`, the Potency result is “inactive”.
To `Cc1cc(C2=NNC(=NC3CC3)SC2)c(C)n1-c1ccccc1F` belongs 1.45 µM (active); to `COc1ccc(/C=N/Nc2cc(C)nc3c(C)cccc23)cc1`, 0.818 µM (active); to `Cc1ccc(Nc2cc(C)nc3c(C)ccc([N+](=O)[O-])c23)cc1`, 0.146 µM (active).
On to `Cc1c[n+]([O-])ccc1[N+](=O)[O-]`, for which the Potency was 1.3 µM (active).
Under `CCCSc1ccc2nc(NC(=O)OC)[nH]c2c1` stands 0.516 µM (active).
To `Fc1ccc(CN2CC[C@H]3C=CCc4cccc(c43)C2)cc1` belongs “inactive”; to `O=C(Nc1ccc(Br)cn1)c1ccc([N+](=O)[O-])o1`, 1.63 µM (active).
To `O=C(Nc1ccc2nc(-c3ccco3)[nH]c2c1)c1cccs1` belongs 5.79 µM (active); to `Cc1onc(NC(=O)c2ccc([N+](=O)[O-])o2)c1Br`, 1.63 µM (active); to `CC(C)c1ccc(N=c2c([N+](=O)[O-])nn(-c3ccc4c(c3)OCCO4)n2O)cc1`, 2.05 µM (active).
For the compound `Cc1ccc(C2=NCCn3c2c2ccc([N+](=O)[O-])cc2[n+]3[O-])cc1`, the Potency was 1.3 µM (active).
Under `N#Cc1sc(NCc2cccc(Cl)c2)nc1Cl` stands 23.1 µM (active).
Under `O=C(Nc1ccccn1)c1ccc([N+](=O)[O-])o1` stands 1.63 µM (active); under `NC(=O)c1oc2ccccc2c1NC(=O)c1ccc([N+](=O)[O-])o1`, 0.65 µM (active); under `O=C(CNC(=O)Cc1ccccc1)N=Nc1c(O)[nH]c2ccc(Br)cc12`, “inactive”.
To `Cc1nc(C)c(C(=O)Nc2ncc([N+](=O)[O-])s2)o1` belongs 1.16 µM (active); to `Cc1c(Cl)cccc1NC(=O)CCCn1cnc([N+](=O)[O-])n1`, 4.1 µM (active).
In the case of `Cc1cccc(N2CCN(C(=S)Nc3ccc4nc(N5CCN(C)CC5)cc(C)c4c3)CC2C)c1` (centres undefined), the Potency is 4.1 µM (active).
Regarding `O=C(CCCn1cnc([N+](=O)[O-])n1)Nc1ccc(F)c(Cl)c1`, the Potency is 3.65 µM (active).
Under `NC(=O)c1ccc(NC(=O)COc2ccc([N+](=O)[O-])cc2Cl)cc1` stands 1.16 µM (active).
Under `Nc1c(Cl)cc(C2=NCCn3c2c2ccc(C(F)(F)F)cc2[n+]3[O-])cc1Cl` stands 0.163 µM (active); under `CC(C)CC(=O)NC(=S)NNC(=O)c1ccc([N+](=O)[O-])cc1`, 1.3 µM (active).
Under `Cc1cc(C)nc(N/N=C/c2ccc([N+](=O)[O-])o2)n1` stands 1.3 µM (active); under `O=C(NN1C(=O)c2ccccc2NC1c1ccc([N+](=O)[O-])o1)c1ccccc1` (centres undefined), 1.03 µM (active); under `O=[N+]([O-])c1nn(-c2ccc3c(c2)OCCO3)n(O)c1=NCc1ccccc1Cl`, 4.6 µM (active).
Regarding `Cc1c(NC2(C#N)CCCC2)c(=O)n(-c2ccccc2)n1C`, the Potency entry was “inactive”.
Under `O=C(Nc1ccc(N2CCOCC2)cc1)c1ccc([N+](=O)[O-])o1` stands 0.579 µM (active).
To `O=C1c2cc([N+](=O)[O-])cc3cc([N+](=O)[O-])cc(c23)C(=O)N1c1ccccn1` belongs 1.83 µM (active); to `O=[N+]([O-])c1cc(S(=O)(=O)N2CCOCC2)ccc1NS(=O)(=O)c1ccccc1`, 1.83 µM (active).
`O=C(Nc1nc2cc3c(cc2s1)OCCO3)c1ccc([N+](=O)[O-])o1`: the Potency was 0.579 µM (active).
To `COc1ccc(OC)c(/C=C/c2ccc3ccccc3n2)c1` belongs “inactive”; to `[O-][n+]1c2ccccc2c2n1CCCN=C2c1ccc(Cl)cc1`, 1.3 µM (active).
`O=[N+]([O-])c1cncc([N+](=O)[O-])c1Nc1ccccc1Cl`: the Potency is 5.16 µM (active).
To `Cc1nc2c(o1)C(=O)c1ccccc1C2=Nc1ccccc1` belongs 6.5 µM (active); to `CC(C)(C)C(=O)N1CCN(c2ccc(NC(=O)c3ccc([N+](=O)[O-])o3)cc2)CC1`, 1.45 µM (active); to `O=C1S/C(=C\c2ccc(O)c([N+](=O)[O-])c2)C(=O)N1c1ccccc1Cl`, 1.63 µM (active).
Under `CCc1ccc(S(=O)(=O)Nc2ccc(-c3ccc4nnc(C)n4n3)cc2)s1` stands “inactive”; under `COC(=O)c1ccccc1NC(=O)N1c2ccccc2Sc2ccccc21`, 0.918 µM (active); under `COc1ccc(-c2cn3cc([N+](=O)[O-])ccc3n2)cc1OC`, 1.83 µM (active).
Under `Cc1ccc(-c2ccc(/C=N/N3C(=O)C4C5C=CC(CC5)C4C3=O)o2)c([N+](=O)[O-])c1` (centres undefined) stands “inactive”.
Take `O=C(N/N=C/c1ccc([N+](=O)[O-])o1)c1cc(-c2cccc(Br)c2)nc2ccccc12`: the Potency was 1.16 µM (active).
To `Cc1ccc2nccnc2c1` belongs 1.3 µM (active); to `COc1cccc2sc(N3CCN(C(=O)c4ccc([N+](=O)[O-])o4)CC3)nc12`, 2.05 µM (active); to `CCCCNC(=O)/C(=C\c1ccc([N+](=O)[O-])o1)NC(=O)c1ccccc1`, 1.03 µM (active).
To `COc1ccc(C2=NCCn3c2c2ccc(C(F)(F)F)cc2[n+]3[O-])cc1` belongs 0.0729 µM (active); to `Cc1cc(C)cc(Oc2ccc(NC(=O)C3CC=CCC3C(=O)O)cc2)c1` (centres undefined), 1.3 µM (active); to `COc1ccc2c3n([n+]([O-])c2c1)CCN=C3c1ccc(C)cc1`, 0.365 µM (active).
To `O=C(CCCn1cnc([N+](=O)[O-])n1)Nc1cccc(Cl)c1Cl` belongs 3.65 µM (active); to `O=C(Nc1c(Cl)ccc2nsnc12)c1ccc([N+](=O)[O-])o1`, 1.3 µM (active); to `CC(=O)Oc1ccc2c(=O)c(Oc3ccccc3[N+](=O)[O-])coc2c1`, 3.26 µM (active).
`S=c1[nH]nc2ccccn12`: the Potency result was “inactive”.
Under `CSCCC(NC(=O)OC(C)(C)C)C(=O)Oc1ccc2c(=O)c(-c3ccc4c(c3)OCCO4)coc2c1` (centres undefined) stands 1.03 µM (active); under `COc1cc(/C=C(\NC(=O)c2ccccc2)C(=O)NCCO)c([N+](=O)[O-])cc1OC`, “inactive”; under `CCCCCC(=O)N/N=C/c1ccc([N+](=O)[O-])o1`, 0.579 µM (active).
To `CCCn1c(NC(=O)c2ccc([N+](=O)[O-])o2)nc2ccccc21` belongs 1.3 µM (active); to `O=[N+]([O-])c1ccc(COn2nnc3ccccc32)cc1`, 1.63 µM (active).
To `O=C(c1ccco1)N1CCN(c2c([N+](=O)[O-])nn(-c3cccc(Cl)c3)[n+]2[O-])CC1` belongs 2.59 µM (active); to `O=C(O)CCCCCNS(=O)(=O)c1cccc2c1C(=O)c1ccccc1C2=O`, 3.65 µM (active); to `CCCC(=O)NC(=S)NNC(=O)c1ccc([N+](=O)[O-])cc1`, 0.41 µM (active).
Take `O=c1c2c([N+](=O)[O-])cc([N+](=O)[O-])cc2nc2ccccn12`: the Potency is 2.59 µM (active).
To `CCN(CC)CCOC(=O)c1ccc(N/C=C(/C#N)c2nc(-c3cc4ccccc4oc3=O)cs2)cc1` belongs 0.516 µM (active).
Consider `CCCCCCCC(=O)N/N=C/c1ccc([N+](=O)[O-])o1`, for which the Potency was 0.579 µM (active).
As for `CCn1nc(-c2ccc(C)cc2)nc2c(=O)n(C)c(=O)nc1-2`, the Potency is 0.206 µM (active).
To `Cc1onc(-c2ccccc2)c1C(=O)Nc1ncc([N+](=O)[O-])s1` belongs 0.579 µM (active); to `O=C(Nc1ccc2oc(-c3ccccc3F)nc2c1)c1ccc([N+](=O)[O-])o1`, 0.818 µM (active); to `C[n+]1ccnc2ccccc21`, 2.59 µM (active).
To `Cc1cc(C(=O)N/N=C/c2ccc(O)c([N+](=O)[O-])c2)n[nH]1` belongs 6.5 µM (active); to `O=[n+]1c2c(n([O-])c3cc(Br)ccc31)CCCC2`, 2.31 µM (active); to `O=C(COc1cccnc1[N+](=O)[O-])Nc1c(Cl)cccc1Cl`, 3.26 µM (active).
Under `C(=C\c1cnc2ccccc2n1)/c1ccc2c(c1)OCO2` stands 2.31 µM (active).
Take `COc1ccc(C(=O)CC(SCC(NC(C)=O)C(=O)O)c2ccc(Cl)cc2)cc1OC` (centres undefined): the Potency was 13 µM (active).
To `CC(=O)N(/N=C/c1ccc([N+](=O)[O-])o1)c1nc2ccccc2c(=O)n1-c1ccccc1` belongs 1.03 µM (active).
Take `O=C(Nc1nc2c(Cl)cccc2s1)c1ccc([N+](=O)[O-])o1`: the Potency is 1.45 µM (active).
Under `CCOC(=O)C1=C(C)N=c2s/c(=C\c3ccc(O)c([N+](=O)[O-])c3)c(=O)n2C1c1ccccc1OC` (centres undefined) stands 2.05 µM (active); under `CC1CC(C)C(=O)C(C(CC2CC(=O)NC(=O)C2)OC(=O)CC(=O)c2ccccc2)C1` (centres undefined), 0.13 µM (active); under `CCCn1c(C)cc(C(=O)COc2ccc(C)nc2[N+](=O)[O-])c1C`, 1.03 µM (active).
On to `CCCc1nc2c(=O)n(C)c(=O)nc-2n(C)n1`, for which the Potency was 0.326 µM (active).
Under `C(=C\c1nc2ccccc2s1)/c1ccc2c(c1)OCO2` stands 2.31 µM (active); under `CC(=O)OCc1c(COC(C)=O)[n+](=O)c2ccccc2n1[O-]`, 5.79 µM (active).
